Among the data in PubChem BioAssay (NCI) are growth values, retold here.

The panel holds about 83,000 compounds, 20% with a hit somewhere; the sample as a whole holds those more often.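 Compound tested at a single concentration for 48 hours in 96-well plates; a percent growth value below 10 was scored as active.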 Values without a mark were called inactive. Activity calls are given as the source filed them.

Holding throughout (test): NCI-60 one-dose screen, 48 h (100 = growth as untreated, 0 = no growth, -100 = all killed)
For one assay, the system named is SK-MEL-2 melanoma. The following applies: 10 µM unless noted.
For another assay, the system named is EKVX NSCLC. The settings on record: 10 µM unless noted.
In another assay the test system is SN12C renal. The settings on record: 10 µM unless noted.
Another assay relates to UO-31 renal. The settings on record: 10 µM unless noted.
The subject of a further assay is TK-10 renal. The following applies: 10 µM unless noted.
The test system of a further assay is ACHN renal. The settings on record: 10 µM unless noted.
The next assay relates to CAKI-1 renal. The following applies: 10 µM unless noted.
A further assay relates to A498 renal. The settings on record: 10 µM unless noted.
In another assay the test system is CCRF-CEM leukemia. The following applies: 10 µM unless noted.
The next assay relates to MOLT-4 leukemia. The settings on record: 10 µM unless noted.
Another assay has as its system SR leukemia. The settings on record: 10 µM unless noted.
The subject of another assay is RPMI-8226 leukemia. The following applies: 10 µM unless noted.
For a further assay, the system named is OVCAR-8 ovarian. The following applies: 10 µM unless noted.
A further assay relates to OVCAR-5 ovarian. The settings on record: 10 µM unless noted.
Another assay has as its system OVCAR-4 ovarian. The following applies: 10 µM unless noted.
A further assay relates to SK-OV-3 ovarian. The settings on record: 10 µM unless noted.
Another assay deals with IGROV1 ovarian. The settings on record: 10 µM unless noted.
For the next assay, the system named is HS 578T breast. The following applies: 10 µM.
For another assay, the system named is NCI/ADR-RES ovarian. The following applies: 10 µM unless noted.
For the next assay, the system named is OVCAR-3 ovarian. The following applies: 10 µM unless noted.

For `CCCCOc1ncnc2nc[nH]c12`, the growth with SK-MEL-2 melanoma is 104%; in the assay with EKVX NSCLC, 112%; with SN12C renal, 102%; in the assay with UO-31 renal it was 99.7%; in the assay on TK-10 renal, 101%; in the assay on ACHN renal, 101%. For the same compound, the growth in the assay with CAKI-1 renal was 106%; in the assay on A498 renal, 97%; in the assay on CCRF-CEM leukemia it was 113%; with MOLT-4 leukemia, 91.9%; in the assay on SR leukemia, 88.7%; in the assay with RPMI-8226 leukemia, 95.4%. Further, the growth in the assay on OVCAR-8 ovarian is 99.4%; in the assay with OVCAR-5 ovarian it was 103%; with OVCAR-4 ovarian, 102%; with SK-OV-3 ovarian it was 107%; in the assay with IGROV1 ovarian it was 124%; with HS 578T breast, 100%. Also, the growth in the assay on NCI/ADR-RES ovarian is 105%.

On to `CCC(C)C1NC(=O)c2nc(oc2-c2ccccc2)-c2csc(n2)-c2csc(n2)-c2nc(oc2C)-c2coc(n2)CNC(=O)C(C(C)CC)NC1=O` (configuration not stated), for which the growth with SK-MEL-2 melanoma is -80.1% (active); in the assay with EKVX NSCLC, -71.3% (active); in the assay on SN12C renal, -65.3% (active); in the assay on UO-31 renal, -90.1% (active); in the assay with TK-10 renal, -86.7% (active); in the assay on ACHN renal, -91.3% (active). In addition, the growth in the assay on CAKI-1 renal was -95.2% (active); with A498 renal it was -85.3% (active); in the assay with CCRF-CEM leukemia, -66.4% (active); in the assay on MOLT-4 leukemia, -66.2% (active); with SR leukemia it was -47.8% (active); in the assay with RPMI-8226 leukemia it was -63.5% (active). For the same compound, the growth is -62% (active) in the assay on OVCAR-8 ovarian; -86.1% (active) with OVCAR-5 ovarian; -80.6% (active) in the assay with OVCAR-4 ovarian; -89.2% (active) in the assay with SK-OV-3 ovarian; -71.5% (active) in the assay with IGROV1 ovarian; -88% (active) in the assay on OVCAR-3 ovarian. The figures for the growth with HS 578T breast and in the assay with NCI/ADR-RES ovarian were -57.3% (active) and 12.3%, respectively.

For the compound `Cc1cc(NC(=O)c2ccc(N)cc2)ccc1N=Nc1ccc2cc(S(=O)(=O)O)cc(S(=O)(=O)O)c2c1`, the growth in the assay with SK-MEL-2 melanoma is 121%; in the assay on EKVX NSCLC, 99.9%; in the assay on SN12C renal, 109%; with UO-31 renal, 101%; in the assay on TK-10 renal it was 97.9%; with ACHN renal, 95.2%. Moreover, the growth with CAKI-1 renal is 91.5%; with A498 renal it was 90.6%; in the assay on CCRF-CEM leukemia, 87.1%; in the assay on MOLT-4 leukemia, 112%; in the assay with SR leukemia, 107%; in the assay on RPMI-8226 leukemia, 94%. Also, the growth in the assay with OVCAR-8 ovarian was 107%; in the assay on OVCAR-5 ovarian it was 98.7%; in the assay with OVCAR-4 ovarian, 117%; in the assay with SK-OV-3 ovarian, 103%; in the assay with IGROV1 ovarian, 102%; with HS 578T breast it was 110%. For the same compound, the growth with NCI/ADR-RES ovarian is 108%.

`CCN(CC)CCCC(C)Nc1cnc(C(=O)Nc2ccc(Cl)c3cccnc23)cn1` (configuration not stated): the growth is 57.8% in the assay with SK-MEL-2 melanoma; 66.1% in the assay on EKVX NSCLC; 31.7% in the assay on SN12C renal; 23.8% in the assay with UO-31 renal; 57.6% in the assay with TK-10 renal; -54.8% (active) with ACHN renal. For the same compound, the growth in the assay with CAKI-1 renal was 23.1%; with A498 renal it was 54%; with CCRF-CEM leukemia, 5.29% (active); in the assay on MOLT-4 leukemia it was 2.9% (active); in the assay on SR leukemia it was 1.42% (active); in the assay on RPMI-8226 leukemia it was 2.2% (active). Further, the growth in the assay on OVCAR-8 ovarian was 27.3%; in the assay on OVCAR-5 ovarian, 53.3%; with OVCAR-4 ovarian, 51.3%; in the assay with SK-OV-3 ovarian, 79.5%; in the assay with IGROV1 ovarian, 44.2%; in the assay with OVCAR-3 ovarian, -23.7% (active). The growth with HS 578T breast is 51.4%; with NCI/ADR-RES ovarian it was 52.2%.

As to `CCOC(=O)C(Nc1ccccc1)C(=O)OCC`, the growth with SK-MEL-2 melanoma was 108%; in the assay with EKVX NSCLC it was 108%; in the assay with SN12C renal it was 99.3%; with UO-31 renal it was 74.8%; in the assay on TK-10 renal, 107%; in the assay with ACHN renal, 99.3%. For the same compound, the growth in the assay with CAKI-1 renal is 105%; in the assay on A498 renal, 126%; in the assay on CCRF-CEM leukemia, 111%; in the assay with MOLT-4 leukemia, 83%; with SR leukemia, 106%; with RPMI-8226 leukemia, 106%. Also, the growth in the assay on OVCAR-8 ovarian was 105%; in the assay on OVCAR-5 ovarian, 100%; with OVCAR-4 ovarian, 93%; in the assay on SK-OV-3 ovarian, 105%; with IGROV1 ovarian, 92.3%; in the assay with OVCAR-3 ovarian, 129%. Moreover, the growth was 117% in the assay on HS 578T breast and 102% with NCI/ADR-RES ovarian.

In the case of `COc1cc(Cn2c(-c3ccccc3)cc3c2-c2oncc2CC3)cc(OC)c1OC`, the growth in the assay on SK-MEL-2 melanoma was 31.4%; in the assay on EKVX NSCLC, 38.3%; in the assay on SN12C renal, 49.3%; in the assay on UO-31 renal it was 4.35% (active); in the assay with TK-10 renal, 47.1%; with ACHN renal it was 48.2%. Also, the growth was 0% (active) with CAKI-1 renal; 2.81% (active) in the assay with A498 renal; 16.9% in the assay on CCRF-CEM leukemia; 14.1% in the assay on MOLT-4 leukemia; 8.51% (active) with SR leukemia; 40.5% in the assay on RPMI-8226 leukemia. In addition, the growth in the assay with OVCAR-8 ovarian was 34.2%; with OVCAR-5 ovarian it was 69.1%; in the assay on OVCAR-4 ovarian, 54.8%; with SK-OV-3 ovarian, 13%; in the assay with IGROV1 ovarian, 18.4%; in the assay on OVCAR-3 ovarian, -44.3% (active). The growth in the assay on NCI/ADR-RES ovarian is 4.65% (active).

As for `COc1cc(/C=C/C(=O)c2c(C)nc3ccccc3c2C)ccc1OCCCOc1cc2c(cc1OC)C(=O)N1CCC[C@H]1C=N2`, the growth in the assay with SK-MEL-2 melanoma was -61.3% (active); in the assay on EKVX NSCLC, -76.4% (active); with SN12C renal, 10.2%; with UO-31 renal, 14.2%; in the assay on TK-10 renal, -65.8% (active); in the assay on ACHN renal, -41.2% (active). Besides, the growth was 4.18% (active) in the assay with CAKI-1 renal; -76.4% (active) in the assay on A498 renal; -48.6% (active) with CCRF-CEM leukemia; -25.5% (active) with MOLT-4 leukemia; -34.3% (active) in the assay on SR leukemia; -22.6% (active) in the assay with RPMI-8226 leukemia. Also, the growth was 12.3% with OVCAR-8 ovarian; -23.1% (active) with OVCAR-5 ovarian; -10.9% (active) in the assay with OVCAR-4 ovarian; -9.97% (active) in the assay on SK-OV-3 ovarian; -61.7% (active) in the assay with IGROV1 ovarian; -86.9% (active) in the assay with OVCAR-3 ovarian. The results for the growth in the assay on HS 578T breast and in the assay on NCI/ADR-RES ovarian were -2.33% (active) and 13.9%, respectively.

Take `Nc1nc2ccc([C@@H]3Nc4ccc5[nH]ncc5c4[C@H]4[C@H]5CCC(C5)[C@H]43)cc2s1`: the growth was -1.54% (active) in the assay on SK-MEL-2 melanoma; 16.2% in the assay on EKVX NSCLC; 11.4% in the assay with SN12C renal; 30.4% in the assay with UO-31 renal; 46.3% in the assay with TK-10 renal; 29.7% in the assay with ACHN renal. The growth in the assay on CAKI-1 renal is 29.8%; in the assay on A498 renal it was -2.86% (active); in the assay with CCRF-CEM leukemia, 21.2%; with MOLT-4 leukemia, 7.02% (active); in the assay with SR leukemia it was 51.1%; in the assay on RPMI-8226 leukemia, 19.5%. Besides, the growth in the assay with OVCAR-8 ovarian was 37.5%; with OVCAR-5 ovarian it was 21.3%; in the assay with OVCAR-4 ovarian it was 14.4%; in the assay on SK-OV-3 ovarian, -17.5% (active); with IGROV1 ovarian, 33.3%; in the assay on OVCAR-3 ovarian it was -6.66% (active). Also, the growth with HS 578T breast is 8.66% (active); in the assay with NCI/ADR-RES ovarian, 17.4%.
